Inhibition data for 57 molecules are collected here from PubChem BioAssay AID624255 (Broad Institute, 2012).

As a reminder, the inhibition is the change of the read-out against control, counted positive when it falls.

The whole screen tested about 77,000 compounds, of which about 4,600 (6%) were called active. Another 1% or so got no clear call; they are omitted. For the sample, actives were picked, then their nearest neighbours and some compounds at random. A number with no mark means an inactive call.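 Rule for the calls: active = mean inhibition above about 93%, with at least 55% of replicates each passing it (limit read from the data, passing the limit was not always enough); inconclusive = only one of those two conditions holds; inactive = neither condition holds.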

The experiment is described as follows: growth inhibition of T. cruzi in host fibroblasts – cell-based, beta-gal Tulahuen parasites, NIH3T3 host, luminescence, primary screen (AID 624255). As to conditions: T. cruzi beta-gal in NIH3T3, GalScreen luminescence, 90 h; at 8.34 µM; hits give high values.
Regarding `COc1ccc(CN(C)C[C@H]2Oc3ccc(NS(=O)(=O)c4ccc(Cl)cc4)cc3CC(=O)N([C@@H](C)CO)C[C@H]2C)cc1`, the inhibition is 96.7% (active).

Turning to `C[C@@H]1CN([C@@H](C)CO)C(=O)c2cc(NC(=O)CCCN(C)C)ccc2O[C@@H](C)CCCCO[C@@H]1CN(C)S(=O)(=O)c1ccc(Cl)cc1`, the inhibition was 25.4%.

Turning to `CO[C@@H]1CN(C)C(=O)c2ccc(NC(=O)Nc3cc(Cl)cc(Cl)c3)cc2OC[C@H](C)NC[C@H]1C`, the inhibition is -5.93%.

Turning to `CCCNC(=O)[C@H]1[C@H](CO)[C@H]2Cn3c(ccc(C4=CCCC4)c3=O)[C@H]2N1C(=O)CC1CC1`, the inhibition is -12.5%.

As to `O=C(C1CC1)N1CCCCN2[C@H](CO)[C@H](c3ccc(-c4cccc(F)c4)cc3)[C@H]2C1`, the inhibition was 95.6% (active).

Consider `C[C@H](CO)N1C[C@H](C)[C@@H](CN(C)S(=O)(=O)c2ccccc2)Oc2ncc(C#Cc3ccccc3F)cc2C1=O`, for which the inhibition is 120% (active).

With `COc1ccccc1S(=O)(=O)N[C@@H]1CC[C@H](CC(=O)N2CCN(C)CC2)O[C@@H]1CO`, the inhibition is -19.7%.

On to `O=C(CC1CC1)N1[C@H](CO)[C@@H]2c3ccccc3N(S(=O)(=O)c3ccc(F)cc3)C[C@@H]21`, for which the inhibition was 18.3%.

As for `C[C@H]1CN([C@@H](C)CO)C(=O)c2cccc(NS(=O)(=O)c3cn(C)cn3)c2O[C@@H]1CN(C)CC1CCCCC1`, the inhibition was 96.2% (active).

In the case of `C[C@H](CO)N1C[C@H](C)[C@@H](CN(C)C(=O)Nc2ccc3c(c2)OCO3)OCCCC[C@H](C)Oc2ccc(NC(=O)Nc3ccc4c(c3)OCO4)cc2C1=O`, the inhibition is 66.3%.

For `C[C@H](CO)N1C[C@H](C)[C@@H](CN(C)S(=O)(=O)c2ccccc2F)Oc2ncc(C#Cc3ccccc3F)cc2C1=O`, the inhibition is 112% (active).

For the molecule `COc1ccc(S(=O)(=O)Nc2ccc3c(c2)CC(=O)N([C@@H](C)CO)C[C@H](C)[C@@H](CN(C)Cc2ccc(C(=O)O)cc2)O3)cc1`, the inhibition was -13.7%.

For `C[C@@H]1CCCCO[C@@H](CN(C)C(=O)Cc2ccccc2)[C@@H](C)CN([C@@H](C)CO)C(=O)c2cc(NC(=O)c3ccccc3)ccc2O1`, the inhibition was 60.5%.

In the case of `O=C(Nc1cccc(F)c1)N[C@@H]1CC[C@@H](CCn2cc(Cc3ccccc3)nn2)O[C@@H]1CO`, the inhibition is 42.3%.

As to `C[C@@H]1CCCCO[C@@H](CN(C)C(=O)Nc2ccc(C(F)(F)F)cc2)[C@H](C)CN([C@H](C)CO)C(=O)c2cc(NC(=O)C3CCCCC3)ccc2O1`, the inhibition was 82.6%.

As to `Cc1ccccc1S(=O)(=O)Nc1ccc2c(c1)C(=O)N(C)[C@H]1CC[C@@H](CC(=O)O)O[C@H]1CO2`, the inhibition is 13.1%.

On to `O=C(Nc1ccccc1)N1CCCCN2[C@H](CO)[C@@H](c3ccc(-c4ccccc4F)cc3)[C@H]2C1`, for which the inhibition was 45.9%.

Take `Cc1noc(C)c1S(=O)(=O)Nc1ccc2c(c1)C(=O)N([C@@H](C)CO)C[C@@H](C)[C@H](CN(C)S(=O)(=O)c1ccc(Cl)cc1)OCCCC[C@H](C)O2`: the inhibition was 96.3% (active).

As for `CC(=O)NC[C@H]1[C@H](c2ccc(C3=CCCCC3)cc2)[C@@H](CO)N1C(=O)NC(C)C`, the inhibition is 21.7%.

As for `CCCNC(=O)C[C@@H]1CC[C@H]2[C@H](COc3ccc(NC(=O)c4ccc(Cl)cc4)cc3C(=O)N2C)O1`, the inhibition was 29.6%.

On to `Cc1noc(C)c1S(=O)(=O)Nc1ccc2c(c1)C(=O)N([C@@H](C)CO)C[C@@H](C)[C@@H](CN(C)S(=O)(=O)c1ccccc1)OCCCC[C@H](C)O2`, for which the inhibition was -37.4%.

As for `COc1ccc(S(=O)(=O)Nc2ccc3c(c2)C(=O)N([C@@H](C)CO)C[C@H](C)[C@H](CN(C)Cc2ccc(C(=O)O)cc2)O3)cc1`, the inhibition is -6.07%.

As for `C[C@@H]1CCCCO[C@H](CN(C)S(C)(=O)=O)[C@@H](C)CN([C@@H](C)CO)C(=O)c2cc(NC(=O)CCC(F)(F)F)ccc2O1`, the inhibition was 31.3%.

Consider `CNC[C@@H]1OCCCC[C@H](C)Oc2ccc(NC(=O)Nc3ccccc3)cc2C(=O)N([C@H](C)CO)C[C@H]1C`, for which the inhibition is 28.6%.

`C[C@@H]1CN([C@H](C)CO)C(=O)c2cc(C#CCN(C)C)cnc2O[C@H]1CN(C)C(=O)Cc1ccncc1`: the inhibition is 67.2%.

Take `O=C([C@H]1[C@H](CO)[C@H]2Cn3c(ccc(C4=CCCCC4)c3=O)[C@@H]1N2)N1CCCCC1`: the inhibition was 60.4%.

Turning to `COc1cccc(S(=O)(=O)N[C@H]2CC[C@@H](CC(=O)NCc3ccc(F)cc3)O[C@@H]2CO)c1`, the inhibition is 47.6%.

For the molecule `COc1ccccc1NC(=O)N1CCCCN2[C@H](C1)[C@H](c1ccc(-c3ccccc3)cc1)[C@@H]2CO`, the inhibition is 119% (active).

Consider `C/C=C/c1ccc2c(c1)O[C@H](CN(C)C(=O)Nc1ccccc1)[C@H](C)CN([C@@H](C)CO)S2(=O)=O`, for which the inhibition was 45.2%.

On to `CCS(=O)(=O)N1CCCCN2[C@@H](CO)[C@@H](c3ccc(-c4ccccc4)cc3)[C@@H]2C1`, for which the inhibition was 93.7% (active).

With `C[C@@H]1CN([C@@H](C)CO)C(=O)c2cccc(NC(=O)c3cnccn3)c2O[C@H]1CN(C)Cc1ccc(C(=O)O)cc1`, the inhibition is -4.45%.

In the case of `CO[C@@H]1CC[C@H]2CCOc3c(C#N)cccc3C(=O)N(C)C[C@@H](OC)[C@H](C)C(=O)N(C)C[C@@H]1O2`, the inhibition was 20.8%.

Consider `O=C(c1cccnc1)N1C[C@H]2[C@@H](c3ccccc31)[C@@H](CO)N2C(=O)Nc1ccccc1F`, for which the inhibition is -1.74%.

As for `C[C@H]1CCCCO[C@H](CN(C)CC2CCCCC2)[C@@H](C)CN([C@@H](C)CO)C(=O)c2cc(NS(=O)(=O)c3ccc(Cl)cc3)ccc2O1`, the inhibition is 88%.

As to `C[C@@H]1CN([C@@H](C)CO)C(=O)c2cc(NC(=O)Nc3ccc4c(c3)OCO4)ccc2O[C@@H](C)CCCCO[C@@H]1CN(C)Cc1ccccc1`, the inhibition was 41.8%.

On to `CC(C)(C)[S@@](=O)N1Cc2cc(C(=O)NCc3ccc4c(c3)OCO4)nc(-c3cccc(-c4ccccc4)c3)c2[C@H]1CCO`, for which the inhibition was 99.7% (active).

For the molecule `CCC(=O)N1[C@@H](CO)[C@@H]2c3ccccc3N(C(=O)c3ccccc3F)C[C@@H]21`, the inhibition was 6.74%.

In the case of `CO[C@H]1CN(C)C(=O)c2cc(NC(=O)C3CCCCC3)ccc2OC[C@H](C)N(C(=O)c2ccccc2)C[C@H]1C`, the inhibition is 7.09%.

With `COc1ccc(NC(=O)Nc2ccc3c(c2)C(=O)N([C@@H](C)CO)C[C@@H](C)[C@H](CN(C)C(=O)NC(C)C)OCCCC[C@H](C)O3)cc1`, the inhibition is 19.2%.

Consider `C[C@H](CO)N1C[C@H](C)[C@H](CN(C)C(=O)Nc2ccc(C(F)(F)F)cc2)OCCCC[C@H](C)Oc2ccc(NC(=O)C3CCCCC3)cc2C1=O`, for which the inhibition was 99.4% (active).

For the molecule `C[C@@H]1CN([C@H](C)CO)C(=O)c2cccc(NC(=O)c3nc4ccccc4s3)c2O[C@H]1CN(C)S(=O)(=O)c1ccc(Cl)cc1`, the inhibition was 55.8%.

Turning to `COc1cccc(NC(=O)N2CC[C@@H]3[C@@H](CO)N(C)c4ccc(-c5cccc(F)c5)cc4[C@@H]32)c1`, the inhibition was 30.5%.

As for `C[C@@H]1CN([C@@H](C)CO)C(=O)c2cccc(NC(=O)Nc3cccc4ccccc34)c2O[C@H]1CN(C)S(=O)(=O)c1ccccc1`, the inhibition is 41.2%.

On to `CN(C)CC(=O)Nc1ccc2c(c1)[C@@H]1C[C@H](CC(=O)NCC3CC3)O[C@@H](CO)[C@@H]1O2`, for which the inhibition was -19.8%.

Regarding `C[C@@H]1CN([C@H](C)CO)S(=O)(=O)c2ccc(C#CCN(C)C)cc2O[C@@H]1CN(C)C(=O)CN(C)C`, the inhibition is -40.2%.

With `O=C(Nc1ccccc1)N[C@@H]1CC[C@H](CCNS(=O)(=O)c2ccccc2F)O[C@@H]1CO`, the inhibition is -32.8%.

On to `CCCNC(=O)N(C)C[C@@H]1Oc2ncc(C#Cc3ccccc3F)cc2C(=O)N([C@@H](C)CO)C[C@H]1C`, for which the inhibition is 116% (active).

In the case of `Cc1noc(C)c1NC(=O)N(C)C[C@H]1OCCCC[C@H](C)Oc2ccc(NC(=O)Nc3ccccc3)cc2C(=O)N([C@H](C)CO)C[C@@H]1C`, the inhibition is -11.2%.

With `CC(=O)N(C)C[C@H]1Oc2cc(C#CCN(C)C)ccc2S(=O)(=O)N([C@H](C)CO)C[C@H]1C`, the inhibition was 56.9%.

For the molecule `CCCNC(=O)Nc1ccc2c(c1)OC[C@@H](C)N(C(=O)c1ccccc1F)C[C@H](C)[C@@H](OC)CN(C)C2=O`, the inhibition was 52.3%.

For `C[C@H](CO)N1C[C@H](C)[C@@H](CN(C)C(=O)Nc2ccnc(N3CCOCC3)c2)OCc2ccccc2-c2ccccc2C1=O`, the inhibition is 113% (active).

In the case of `COc1ccc(NC(=O)N[C@H]2C=C[C@H](CC(=O)NCc3ccccn3)O[C@H]2CO)cc1`, the inhibition was -16.1%.

Turning to `COc1cccc(C(=O)Nc2ccc3c(c2)C(=O)N(C)C[C@@H](OC)[C@H](C)CN(C(=O)C2CCOCC2)[C@H](C)CO3)c1`, the inhibition was 9.28%.

For the molecule `C[C@H]1CN([C@@H](C)CO)S(=O)(=O)c2ccc(-c3cncnc3)cc2O[C@H]1CN(C)Cc1ccncc1`, the inhibition was 25.1%.

On to `CO[C@@H]1CN(C)C(=O)c2cc(NC(=O)c3cccc(F)c3)ccc2OC[C@H](C)N(C)C[C@@H]1C`, for which the inhibition was 13.5%.

As to `O=C(C1CCC1)N1CC[C@H]2[C@H](CO)Nc3ccc(-c4cccc(F)c4)cc3[C@H]21`, the inhibition is 92.4%.

`COc1ccc(S(=O)(=O)N(C)C[C@@H]2Oc3c(NC(=O)NC(C)C)cccc3C(=O)N([C@@H](C)CO)C[C@@H]2C)cc1`: the inhibition was 11.6%.
